Screen size: about 310,000 compounds; about 2,200 (0.71%) showed an effect of 50% or more. Effects have a minus sign here. Many of the other results were omitted from the sample, so strong results are more common in it than they were.
The compounds below were run against human ether-à-go-go-related gene (hERG) potassium channel (human, UniProt Q12809) (assay: primary screen, population patch clamp on CHO cells stably expressing hERG; higher = less effect of the substance).
human ether-à-go-go-related gene (hERG) potassium channel, sequence (Q12809 whole entry, looked up): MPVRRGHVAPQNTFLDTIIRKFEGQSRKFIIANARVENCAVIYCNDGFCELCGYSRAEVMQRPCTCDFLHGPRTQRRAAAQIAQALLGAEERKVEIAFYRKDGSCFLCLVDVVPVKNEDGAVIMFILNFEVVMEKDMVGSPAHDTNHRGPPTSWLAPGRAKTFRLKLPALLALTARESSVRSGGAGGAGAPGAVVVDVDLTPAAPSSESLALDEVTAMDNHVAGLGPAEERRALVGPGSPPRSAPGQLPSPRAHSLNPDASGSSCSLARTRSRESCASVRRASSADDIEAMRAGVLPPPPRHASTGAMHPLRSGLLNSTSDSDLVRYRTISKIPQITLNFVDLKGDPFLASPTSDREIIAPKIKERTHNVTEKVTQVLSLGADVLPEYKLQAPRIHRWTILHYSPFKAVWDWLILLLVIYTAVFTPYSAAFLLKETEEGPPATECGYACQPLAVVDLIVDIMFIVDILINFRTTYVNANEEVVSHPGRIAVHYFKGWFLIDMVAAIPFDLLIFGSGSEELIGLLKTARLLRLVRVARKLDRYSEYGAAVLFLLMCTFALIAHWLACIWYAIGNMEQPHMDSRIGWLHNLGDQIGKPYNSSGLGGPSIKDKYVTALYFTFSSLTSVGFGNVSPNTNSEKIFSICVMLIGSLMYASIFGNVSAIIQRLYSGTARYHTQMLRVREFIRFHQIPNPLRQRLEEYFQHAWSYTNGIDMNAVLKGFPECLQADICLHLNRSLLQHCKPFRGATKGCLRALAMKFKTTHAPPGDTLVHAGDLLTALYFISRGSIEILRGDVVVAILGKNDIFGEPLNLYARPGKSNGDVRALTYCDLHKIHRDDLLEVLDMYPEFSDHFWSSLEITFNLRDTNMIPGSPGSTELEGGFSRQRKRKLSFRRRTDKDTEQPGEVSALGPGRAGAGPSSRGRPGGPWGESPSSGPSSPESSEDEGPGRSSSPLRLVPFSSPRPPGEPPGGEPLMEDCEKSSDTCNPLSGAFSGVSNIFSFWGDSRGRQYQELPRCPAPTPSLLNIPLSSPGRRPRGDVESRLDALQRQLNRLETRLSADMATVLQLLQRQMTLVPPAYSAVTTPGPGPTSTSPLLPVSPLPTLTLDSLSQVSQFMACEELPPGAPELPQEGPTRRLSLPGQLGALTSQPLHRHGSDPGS

Compound | hERG current change (%, negative = inhibition) at 1uM [%]
Cl.O=S(=O)(c1ccccc1)N(CC(O)CN1CCCCC1)c1ccccc1 (centres unmarked) | -21
CCCCN(C)C(=O)C1CCN(C/C(C)=C/c2ccccc2)CC1.O=C(O)C(=O)O | -54.3
CC(C)(C)NCC(O)(c1ccc(Cl)cc1)c1ccc(Cl)cc1 | 13
CC(=O)c1cccc(NC(=O)C2CCN(S(C)(=O)=O)CC2)c1 | 10.7
Cc1cc(-c2ccccc2)nc2cc(C(=O)N(Cc3ccccc3)Cc3ccccc3)nn12 | -3.92
N=c1c(C(=O)NCc2ccccc2)cc2c(=O)n3ccccc3nc2n1Cc1ccco1 | -75.5
CSC1=N/C(=C\c2ccccc2Cl)C(=O)N1N(C)C | 1.86
O=C(COc1ccc(Cl)cc1)NCc1nnc(SCC(=O)Nc2ccccc2)o1 | 1.01
COc1ccc(Cn2nnnc2C(c2ccc(F)cc2)N2CCN(C3CCCC3)CC2)cc1 (centres unmarked) | -15
c1coc(CNc2c3c(nc4ccccc24)CCC3)c1 | -82
Cc1ccc(C2=N/C(=C\c3cccnc3)C(=O)O2)cc1 | 3.52
CC(C)Cc1cc(CN2CCC(CO)(Cc3ccccc3)CC2)[nH]n1 | -42.9
CCOC(=O)c1cnc2c(C(=O)OC)cccc2c1NCc1cccnc1 | -55.5
O=C(CCCN1CCC(NC(=O)c2ccccc2)CC1)c1ccc(Cl)cc1 | -59.5
CCOC(=O)c1c(CN2CCCCC2)n(C)c2cc(Br)c(O)cc12 | -68.8
O=C1N=C(N2CCOCC2)S/C1=C/c1ccc(-c2ccc(F)cc2)o1 | 9.65
OCC1(CCOc2ccccc2)CCN(Cc2cccn2-c2ncccn2)CC1 | -82.4
O=C(O)C(=O)O.OC(COC(c1ccc(F)cc1)c1ccc(F)cc1)CN1CCCC(C(F)(F)F)C1 (centres unmarked) | 14
CCOC(=O)C1(Cc2ccccc2)CCN(Cc2cn[nH]c2-c2ccccc2)CC1 | 1.58
COCCCn1c(=N)c(C(=O)NCC2CCCO2)cc2c(=O)n3cccc(C)c3nc21 (centres unmarked) | -74.8
O=C(NCCCn1ccnc1)/C(=C\c1ccccc1F)NC(=O)c1ccccc1 | -42.5
COc1cccc(CNC(=O)c2cc(C3CC3)nc3c2cnn3C(C)C)c1 | -0.644
CCNC(=O)c1cc2c(=O)n3cccc(C)c3nc2n(Cc2ccc(C)cc2)c1=N | -97.1

Compound | hERG current change (%, negative = inhibition) at 1uM [%]
O=c1[nH]c(CN2CCN(C/C=C/c3ccccc3)CC2)nc2cc(Cl)ccc12 | -108
Cc1ccccc1OCC(O)Cn1c(=N)n(CCN2CCOCC2)c2ccccc21.Cl (centres unmarked) | -25.3
COc1ccc(CCNC(=O)c2cc3c(=O)n4ccccc4nc3n(C3CCCCC3)c2=N)cc1OC | -61.9
CCOc1ccccc1NC(=O)C(NCC1CCCCC1)c1ccccc1 (centres unmarked) | 8.03
Cc1nn(-c2cccc(Cl)c2)c2c1C(c1ccncc1)C(C#N)=C(N)O2 (centres unmarked) | 5.94
CCOC(=O)C1(C)/C(=N/Nc2ccccc2)C(=O)C(=O)N1c1ccccc1 (centres unmarked) | -3.13
CCN(CC)CC(=O)c1c[nH]c2ccc(OC)cc12 | 3.98
O=C(NCC(c1cccs1)N1CCOCC1)c1cc(S(=O)(=O)N2CCOCC2)c(Cl)cc1Cl (centres unmarked) | 6.08
COC(=O)c1cc(S(=O)(=O)NCC2CCN(Cc3cc(C)ccc3C)CC2)c[nH]1 | 2.48
COc1ccc(C(=O)Nc2ccccc2NC(=O)c2ccco2)cc1OC | -9.39
CCCC[C@@H]1C[C@H]1[C@@H](NC(=O)c1ccco1)c1ccc(Cl)cc1 | 6.22
COC(=O)c1sc(NC(=O)c2cc(-c3ccccc3)nc3ccccc23)c(C#N)c1C | -6.75
CCOC(=O)c1cnc2ccc(C(=O)OC)cc2c1NCCc1ccc(OC)c(OC)c1 | 0.861
COc1ccc(CNC(=O)c2cc3c(=O)n4ccccc4nc3n(Cc3cccnc3)c2=N)cc1 | -32.6
COc1ccccc1C1CCN(Cc2ccc(Cl)c(Cl)c2)CC1 | 10.4
O=C(c1ccc(-c2cccc(C(F)(F)F)c2)o1)N1CCCCCCC1 | 5.25
COc1cc(C(=S)N2CCC(Cc3ccccc3)CC2)ccc1OCC(N)=O | 3.73
O=C(O)C1CC=CCC1C(=O)N1CCCC1 (centres unmarked) | -1.33
COc1ccc(CCNC(=O)CNS(=O)(=O)c2ccc(Br)s2)cc1OC | 1.45
O=C(O)c1ccc(CSc2nnnn2-c2ccc(F)cc2)cc1 | 6.99
CCn1ccnc1CN1CCN(CC=C(C)C)C(CCO)C1 (centres unmarked) | 9.77
C[C@]12CCC3C(CCC4=C/C(=N/OCC(=O)NC(CCC(=O)O)C(=O)O)CC[C@@]43C)C1CCC2O (some centres unmarked) | 10.5
CC(Nc1nc(N2CCOCC2)nc2ccccc12)c1ccccc1 (centres unmarked) | -52.7

Compound | hERG current change (%, negative = inhibition) at 1uM [%]
Cc1cccc(CCNCc2cc3cccc(C)c3[nH]c2=O)c1 | -35.7
CCOC(=O)C1(CCOc2ccccc2)CCN(Cc2cccc3c2OCO3)CC1 | -7.1
Cc1ccc(CN2CCN(Cc3nc4ccccc4nc3C)CC2CCO)cc1 (centres unmarked) | -65.3
COc1ccc(C(=O)CN2CCN(S(=O)(=O)c3cccc([N+](=O)[O-])c3)CC2)cc1OC | 3.44
Cc1cccc(NC(=O)CSc2nnnn2C)n1 | 12.6
Cc1ccc(CNC(=O)CCS(=O)(=O)c2ccc3c(c2)CC(C)N3C(=O)C2CC2)cc1 (centres unmarked) | 0.306
COc1c(C)cc(Br)cc1C(=O)Nc1cccc(-c2nc3ncccc3o2)c1 | -7.42
COc1ccccc1C(=O)Nc1c2c(nn1-c1cccc(C)c1C)CS(=O)C2 (centres unmarked) | -3.22
Cl.OC(COC(c1ccc(Cl)cc1)c1ccc(Cl)cc1)CN1CCc2ccccc2C1 (centres unmarked) | -6.99
CCOC(=O)CSc1nc2ccccc2c(=O)n1CC1COc2ccccc2O1 (centres unmarked) | 6.59
O=C(NCc1ccco1)c1cccc(NS(=O)(=O)c2ccccc2F)c1 | 6.58
CCN1CCN(c2ncnc3scc(-c4ccc(C)c(C)c4)c23)CC1 | -50.8
Cc1ccc(C(=O)N[C@@H](C)CN2C3=NC[C@H](Cc4ccccc4)N3C[C@H]2Cc2ccc(O)cc2)cc1Br | -68.1
Cc1ccc(S(=O)(=O)N2CCOCC2)cc1NC(=O)COC(=O)CNC(=O)c1ccc(C(C)(C)C)cc1 | 20.2
CC(=O)C1=C(NC(=O)c2ccc(F)cc2)CC2C1C2(C)C (centres unmarked) | 9.7
Cc1cc(C(=O)N2CCCC(N3CCN(c4ccc(F)cc4)CC3)C2)no1 (centres unmarked) | -19.1
Cc1c(=O)n(OCc2ccccc2)c2ccccc2[n+]1[O-] | 9.46
O=C1CC(N2CCN(C/C=C/c3ccccc3)CC2)C(=O)N1Cc1cccs1 (centres unmarked) | -50.8
COc1ccc(CN2CCCC(C(=O)c3ccc(Cl)cc3)C2)cc1Cn1cncn1 (centres unmarked) | -59.9
CCOC(=O)C1(Cc2cccc(OC)c2)CCN(Cc2ccc(C)s2)CC1 | -53.1
Cc1ccc(CN2CCN(Cc3c(C)nn(C(C)C)c3C)CC2CCO)o1 (centres unmarked) | 10.6
COc1ccc(OC)c(NC(=O)C2CCN(c3cc(-c4ccccc4)nc4ncnn34)CC2)c1 | -2.67
COc1ccc(/C=C(/NC(=O)c2ccc(Br)cc2)C(=O)N2CCOCC2)cc1 | 7.06

Compound | hERG current change (%, negative = inhibition) at 1uM [%]
O=C(CCN1CCN(C/C=C/c2ccccc2)CC1)Nc1ccc(Cl)cc1 | -74.1
CCOC(=O)c1cnc(N2CCN(C(=O)OCC)CC2)[nH]c1=O | 13.9
CC(OC(=O)CC1CCCCC1)C(=O)Nc1cccc(C#N)c1 (centres unmarked) | 6.92
OCC1(CCCc2ccccc2)CCN(Cc2ccc(F)cc2)CC1 | -25.3
O=C(c1cccn2c(=O)c3cc(Cl)ccc3nc12)N1CCN(Cc2ccc3c(c2)OCO3)CC1 | -33.5
CCOc1ccccc1OCC(=O)Nc1ccc(S(=O)(=O)Nc2nc(C)cc(C)n2)cc1 | 0.94
Cc1cccn2c(=O)c3cc(S(=O)(=O)c4ccccc4)c(=N)n(Cc4cccnc4)c3nc12 | -3.7
CCN(CC1CCCN(CCc2cccc(OC)c2)C1)C(=O)c1ccoc1C (centres unmarked) | -27.8
COc1ccc(N(C(=O)c2ccccc2OC)C2C=CS(=O)(=O)C2)c(OC)c1 (centres unmarked) | 14.4
CCOC(=O)C1(Cc2ccccc2)CCN(Cc2cccn2-c2cccnc2)CC1 | 1.67
CCn1c(-c2cc(-c3ccc(C)c(C)c3)nc3ccccc23)n[nH]c1=S | 16.2
CCCN1CCN(S(=O)(=O)c2c(C)[nH]c(C)c2C(=O)N2CCCCC2)CC1 | -0.989
CC(=O)Nc1ccc(NC(=O)CSc2nccn2Cc2ccccc2)cc1 | 10.5
COC(=O)C1C(=O)C2=C(CC1C)NC(C)=C(C(=O)OCc1ccc(OC)cc1)C2c1ccc(C)o1 (centres unmarked) | 0.03
COc1ccc(C(C(O)C(=O)c2c[nH]c3ccccc23)N2CCN(c3ccc(OC)cc3)CC2)cc1 (centres unmarked) | 2.28
Cc1ccc(S(=O)(=O)N2CCN(c3ccccc3)CC2)cc1C(=O)NC1CCCCC1 | 10.8
COc1cccc(C(=O)CN2CCN(S(=O)(=O)c3cccc([N+](=O)[O-])c3)CC2)c1 | 6.87
Cc1nc2sccn2c(=O)c1S(=O)(=O)Nc1ccc(N2CCN(C)CC2)cc1 | 21.4
COc1ccc(OC)c(NC(=O)NC2CCCCCCC2)c1 | 9.24
CCOc1c(Br)cc(CNc2ncn[nH]2)cc1OC | 9.07
O=C(CNc1ccc(F)cc1)N/N=C/c1c(O)ccc2ccccc12 | 6.94
COc1ccc(C(=O)C2CCN(C(=O)c3ccc(C)cc3)CC2)cc1 | -47.7
CCOC(=O)C1=C(C)NC(=S)N(C(C)=O)C1c1ccc(Cl)cc1 (centres unmarked) | 9.38
